This passage reports Percent Effect results from ChEMBL document CHEMBL3988442, “University of Dundee, Small-Polar-MMV Screening Library” (2021).

Parameters in all cases: scale not given: direction of the effect not stated beside the values
In assay [1] the target is Protein translocase subunit SecA (Escherichia coli (strain K12)) (UniProt P10408). The experiment in a line: Assay to Identify E. coli SecA ATPase Inhibitors. It counts as functional. Conditions: 30 µM.
In assay [2] the target is T1, Ubiquitin-activating enzyme e1, putative (Leishmania donovani (strain BPK282A1)) (UniProt E9BSI1).
T1 sequence (whole entry): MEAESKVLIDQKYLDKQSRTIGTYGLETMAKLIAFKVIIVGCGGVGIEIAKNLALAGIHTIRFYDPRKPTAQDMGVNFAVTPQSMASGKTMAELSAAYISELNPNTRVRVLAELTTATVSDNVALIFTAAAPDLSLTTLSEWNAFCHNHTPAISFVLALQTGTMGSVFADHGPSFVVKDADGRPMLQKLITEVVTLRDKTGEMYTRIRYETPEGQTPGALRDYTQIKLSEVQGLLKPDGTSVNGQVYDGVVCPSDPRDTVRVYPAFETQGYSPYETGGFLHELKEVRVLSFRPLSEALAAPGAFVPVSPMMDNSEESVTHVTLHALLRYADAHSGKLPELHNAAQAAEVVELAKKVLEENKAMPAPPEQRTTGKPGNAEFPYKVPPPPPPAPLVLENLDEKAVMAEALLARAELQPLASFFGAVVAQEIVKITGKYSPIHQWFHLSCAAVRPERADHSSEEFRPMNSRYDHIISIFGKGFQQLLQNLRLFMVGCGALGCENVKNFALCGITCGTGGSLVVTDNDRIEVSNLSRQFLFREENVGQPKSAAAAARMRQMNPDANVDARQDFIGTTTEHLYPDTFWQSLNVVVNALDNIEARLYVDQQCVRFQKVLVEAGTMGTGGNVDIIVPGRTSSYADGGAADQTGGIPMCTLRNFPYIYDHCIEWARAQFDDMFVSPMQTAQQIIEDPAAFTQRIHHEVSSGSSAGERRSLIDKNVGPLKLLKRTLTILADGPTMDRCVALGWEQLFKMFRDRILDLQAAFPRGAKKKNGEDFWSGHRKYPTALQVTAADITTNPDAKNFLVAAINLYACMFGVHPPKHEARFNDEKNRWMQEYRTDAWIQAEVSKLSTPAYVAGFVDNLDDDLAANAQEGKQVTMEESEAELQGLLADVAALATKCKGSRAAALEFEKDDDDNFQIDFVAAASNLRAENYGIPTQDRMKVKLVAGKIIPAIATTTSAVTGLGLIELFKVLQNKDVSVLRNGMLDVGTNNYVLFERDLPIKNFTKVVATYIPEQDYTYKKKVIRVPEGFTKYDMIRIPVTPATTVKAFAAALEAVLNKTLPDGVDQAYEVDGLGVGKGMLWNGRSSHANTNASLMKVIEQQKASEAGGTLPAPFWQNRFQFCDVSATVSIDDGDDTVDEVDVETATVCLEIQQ
The assay can be described thus: Leishmania donovani Ubiquitin Activating Enzyme (LdE1). As to conditions: 30 µM. It counts as functional.

In assay [3] the target is AMP-activated protein kinase, AMPK (Homo sapiens) (UniProt P54646+O43741+P54619+Q9UGJ0+Q9Y478+Q13131+Q9UGI9). The assay can be described thus: AMP-dependent Kinase enzyme assay. An in vitro enzyme assay that detects ADP turnover that is directly proportional to AMPK activity. This uses naive AMPK that is activated during the assay with MK-8722. It counts as functional. Conditions: 30 µM.

Assay [4] deals with Sialic acid-binding Ig-like lectin 9 (Homo sapiens) (UniProt Q9Y336). The assay can be described thus: Hs-Siglec9 ALPHAscreen SOP 20170721. Conditions: 10 µM. In general terms: Bead proximity is the source of the signal in Alpha formats.
Sequence of Sialic acid-binding Ig-like lectin 9 (Homo sapiens) (Q9Y336 whole entry): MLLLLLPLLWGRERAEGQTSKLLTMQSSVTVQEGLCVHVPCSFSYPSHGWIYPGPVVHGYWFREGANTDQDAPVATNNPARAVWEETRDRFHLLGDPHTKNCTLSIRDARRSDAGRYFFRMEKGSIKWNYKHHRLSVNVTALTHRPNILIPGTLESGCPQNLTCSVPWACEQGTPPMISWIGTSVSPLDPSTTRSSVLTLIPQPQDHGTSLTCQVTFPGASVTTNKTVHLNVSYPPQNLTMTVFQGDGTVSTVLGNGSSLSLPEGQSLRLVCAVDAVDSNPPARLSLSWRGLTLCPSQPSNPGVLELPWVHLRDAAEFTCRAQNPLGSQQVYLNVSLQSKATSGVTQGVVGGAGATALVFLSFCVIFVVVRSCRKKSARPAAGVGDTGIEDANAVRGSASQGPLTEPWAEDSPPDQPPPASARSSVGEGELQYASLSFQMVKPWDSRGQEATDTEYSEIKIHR
A further assay concerns Trypanosoma cruzi. The assay can be described thus: Trypanosoma cruzi phosphomannomutase and mannose-1-phosphate guanylyltransferase assay. It counts as functional. Conditions: 10 µM.
Assay [5] concerns the target T2, Arginase-2, mitochondrial (Homo sapiens) (UniProt P78540).
T2 sequence (whole entry): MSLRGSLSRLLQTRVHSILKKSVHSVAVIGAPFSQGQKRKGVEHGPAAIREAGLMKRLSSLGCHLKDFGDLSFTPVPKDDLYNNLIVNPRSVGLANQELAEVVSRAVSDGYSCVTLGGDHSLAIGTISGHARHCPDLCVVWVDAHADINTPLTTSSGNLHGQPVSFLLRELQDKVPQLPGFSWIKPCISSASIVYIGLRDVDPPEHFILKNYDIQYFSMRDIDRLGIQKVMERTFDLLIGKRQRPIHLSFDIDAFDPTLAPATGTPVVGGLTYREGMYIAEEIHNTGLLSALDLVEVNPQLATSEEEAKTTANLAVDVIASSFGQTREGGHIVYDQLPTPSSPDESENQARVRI
The assay can be described thus: in vitro enzyme assay to detect the production of urea directly proportional to the activity of Arginase II. Further: in the data most compounds retested in dose-response had high values. It counts as functional. Conditions: 33.3 µM.

The target in assay [6] is T3, Proteasome subunit beta (Trypanosoma cruzi) (UniProt O96673).
T3 sequence (whole entry): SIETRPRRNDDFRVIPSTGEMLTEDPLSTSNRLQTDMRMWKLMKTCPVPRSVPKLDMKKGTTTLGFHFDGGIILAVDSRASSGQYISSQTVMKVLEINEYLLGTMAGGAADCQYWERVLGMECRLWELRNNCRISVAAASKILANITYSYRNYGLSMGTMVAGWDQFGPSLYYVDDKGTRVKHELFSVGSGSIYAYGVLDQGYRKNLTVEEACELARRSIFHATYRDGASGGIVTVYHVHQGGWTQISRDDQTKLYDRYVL
The assay can be described thus: Trypanosoma cruzi proteasome chymotrypsin-like activity (TcProtChymo) assay. Further: in the data most compounds retested in dose-response had high values. It counts as functional. Conditions: 9.37 µM.

The species named for another assay is Homo sapiens. The assay can be described thus: To identify inhibition of the IFN signalling (Jak-Stat) pathway via expression of an eGFP reporter gene under the control of an IFN-stimulated response element (ISRE) containing MxA promoter. Conditions: 30 µM. It counts as functional.
The target of assay [7] is T4, Tyrosyl-tRNA synthetase, putative (Trypanosoma cruzi (strain CL Brener)) (UniProt Q4DSP6).
T4 sequence (whole entry): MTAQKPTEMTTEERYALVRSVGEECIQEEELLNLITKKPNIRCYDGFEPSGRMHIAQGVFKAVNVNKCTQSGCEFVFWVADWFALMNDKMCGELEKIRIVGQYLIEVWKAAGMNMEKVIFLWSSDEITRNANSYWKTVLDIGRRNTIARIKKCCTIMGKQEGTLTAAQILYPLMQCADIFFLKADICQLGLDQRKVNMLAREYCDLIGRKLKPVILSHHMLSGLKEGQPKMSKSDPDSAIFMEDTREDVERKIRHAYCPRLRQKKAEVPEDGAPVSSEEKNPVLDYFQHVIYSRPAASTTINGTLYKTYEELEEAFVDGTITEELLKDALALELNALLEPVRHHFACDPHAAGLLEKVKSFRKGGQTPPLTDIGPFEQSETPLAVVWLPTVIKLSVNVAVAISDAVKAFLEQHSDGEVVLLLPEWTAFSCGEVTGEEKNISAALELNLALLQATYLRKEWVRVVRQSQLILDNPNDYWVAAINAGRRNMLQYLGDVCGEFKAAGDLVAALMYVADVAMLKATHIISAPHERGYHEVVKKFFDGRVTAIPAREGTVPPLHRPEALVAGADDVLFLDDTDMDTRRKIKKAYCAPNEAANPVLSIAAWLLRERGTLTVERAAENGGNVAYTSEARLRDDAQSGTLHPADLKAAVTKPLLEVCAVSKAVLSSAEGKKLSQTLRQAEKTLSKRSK
The experiment in a line: Trypanosoma cruzi tyrosyl tRNA synthetase (TcYRS) _High Tyrosine SOP. Further: in the data most compounds retested in dose-response had high values. It counts as functional. Conditions: 30 µM.

Assay [8] deals with T4, Tyrosyl-tRNA synthetase, putative (Trypanosoma cruzi (strain CL Brener)). The assay can be described thus: Trypanosoma cruzi tyrosyl tRNA synthetase (TcYRS) SOP. It counts as functional. As to conditions: 30 µM.
Assay [9] concerns the target Chromo domain-containing protein 1 (Saccharomyces cerevisiae (strain ATCC 204508 / S288c) (Baker's yeast)) (UniProt P32657). The experiment in a line: ScCHD-1 Enzyme Inhibition Assay. Further: in the data most compounds retested in dose-response had high values. It counts as functional. As to conditions: 30 µM.

Structures are written as SMILES. For some of these results: Results with a measured potency or affinity are listed apart.

Sequence of Protein translocase subunit SecA (Escherichia coli (strain K12)) (P10408 whole entry): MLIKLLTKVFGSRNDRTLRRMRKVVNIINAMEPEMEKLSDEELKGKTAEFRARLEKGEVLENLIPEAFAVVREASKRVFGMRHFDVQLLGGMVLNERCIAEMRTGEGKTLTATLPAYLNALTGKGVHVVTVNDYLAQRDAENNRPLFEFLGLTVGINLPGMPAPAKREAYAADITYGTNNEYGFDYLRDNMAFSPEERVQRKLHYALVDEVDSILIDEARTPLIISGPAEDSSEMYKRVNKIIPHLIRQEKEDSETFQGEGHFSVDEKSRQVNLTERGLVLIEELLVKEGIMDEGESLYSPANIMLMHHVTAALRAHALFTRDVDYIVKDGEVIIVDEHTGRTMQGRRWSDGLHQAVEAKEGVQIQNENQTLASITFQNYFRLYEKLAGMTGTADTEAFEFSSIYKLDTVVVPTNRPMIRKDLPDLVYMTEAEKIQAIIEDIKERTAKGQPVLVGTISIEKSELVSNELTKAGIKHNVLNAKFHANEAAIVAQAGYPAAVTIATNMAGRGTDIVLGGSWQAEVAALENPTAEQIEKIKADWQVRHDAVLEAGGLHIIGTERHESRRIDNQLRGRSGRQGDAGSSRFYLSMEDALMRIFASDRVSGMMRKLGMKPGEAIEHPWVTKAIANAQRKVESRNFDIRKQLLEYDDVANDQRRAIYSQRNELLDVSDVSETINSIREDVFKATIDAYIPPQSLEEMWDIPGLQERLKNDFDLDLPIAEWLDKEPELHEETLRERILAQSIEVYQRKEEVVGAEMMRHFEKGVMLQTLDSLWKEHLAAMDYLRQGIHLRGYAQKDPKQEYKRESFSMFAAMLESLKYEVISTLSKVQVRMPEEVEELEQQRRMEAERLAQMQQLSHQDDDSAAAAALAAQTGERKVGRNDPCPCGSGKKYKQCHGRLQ
Sequence of Chromo domain-containing protein 1 (Saccharomyces cerevisiae (strain ATCC 204508 / S288c) (Baker's yeast)) (P32657 whole entry, the tested form may be a part): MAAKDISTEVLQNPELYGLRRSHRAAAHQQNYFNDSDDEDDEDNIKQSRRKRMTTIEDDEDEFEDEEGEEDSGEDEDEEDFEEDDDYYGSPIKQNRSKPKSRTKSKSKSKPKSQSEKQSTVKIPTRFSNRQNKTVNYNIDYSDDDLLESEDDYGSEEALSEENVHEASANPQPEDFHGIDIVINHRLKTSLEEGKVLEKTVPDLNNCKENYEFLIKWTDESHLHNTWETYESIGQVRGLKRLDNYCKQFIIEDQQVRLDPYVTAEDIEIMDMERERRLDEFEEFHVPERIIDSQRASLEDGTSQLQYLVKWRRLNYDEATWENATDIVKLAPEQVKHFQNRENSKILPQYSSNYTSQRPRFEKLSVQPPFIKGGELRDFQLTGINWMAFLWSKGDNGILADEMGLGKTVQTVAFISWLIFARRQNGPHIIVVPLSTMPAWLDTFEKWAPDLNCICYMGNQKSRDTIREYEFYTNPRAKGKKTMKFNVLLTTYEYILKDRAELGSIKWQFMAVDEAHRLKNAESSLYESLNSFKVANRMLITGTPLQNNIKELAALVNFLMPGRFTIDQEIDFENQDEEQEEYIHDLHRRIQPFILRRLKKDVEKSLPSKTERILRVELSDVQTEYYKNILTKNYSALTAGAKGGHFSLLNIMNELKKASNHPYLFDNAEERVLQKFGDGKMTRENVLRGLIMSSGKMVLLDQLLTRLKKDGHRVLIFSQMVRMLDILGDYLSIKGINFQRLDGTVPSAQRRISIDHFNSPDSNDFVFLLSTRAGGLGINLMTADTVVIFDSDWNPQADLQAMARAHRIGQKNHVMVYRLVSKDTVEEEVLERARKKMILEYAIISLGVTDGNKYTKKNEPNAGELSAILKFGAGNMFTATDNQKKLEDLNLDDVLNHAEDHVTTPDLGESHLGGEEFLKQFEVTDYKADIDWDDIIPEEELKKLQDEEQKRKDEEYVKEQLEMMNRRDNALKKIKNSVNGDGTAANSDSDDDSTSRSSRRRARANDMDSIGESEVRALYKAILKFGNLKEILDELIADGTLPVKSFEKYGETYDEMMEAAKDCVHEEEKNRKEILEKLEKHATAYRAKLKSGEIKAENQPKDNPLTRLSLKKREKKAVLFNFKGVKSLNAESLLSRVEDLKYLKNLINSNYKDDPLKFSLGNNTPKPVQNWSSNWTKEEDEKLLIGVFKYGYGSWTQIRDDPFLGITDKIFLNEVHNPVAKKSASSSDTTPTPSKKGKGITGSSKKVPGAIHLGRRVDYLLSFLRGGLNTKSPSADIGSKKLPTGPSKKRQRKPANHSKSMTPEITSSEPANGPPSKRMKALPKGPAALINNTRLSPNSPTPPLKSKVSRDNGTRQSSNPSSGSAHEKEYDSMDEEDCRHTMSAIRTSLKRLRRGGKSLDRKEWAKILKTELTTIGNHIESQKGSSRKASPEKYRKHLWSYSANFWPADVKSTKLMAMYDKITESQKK

Take `CN1CCN(Cc2ccccc2CNC(=O)c2ccc(Br)cc2F)CC1`: the Percent Effect in assay [1] is -2.05%; in [2], 5.41%; in assay [3] it was -1.3%; in [4], 7.25%; in the assay with Trypanosoma cruzi, -1.86%; in assay [5], 3.72%. Besides, the Percent Effect in [6] was 3.35%; in the assay listed under Homo sapiens, 9.27%; in assay [7], 5.38%; in [8] it was 11.1%; in assay [9], -4.37%.

Regarding `CCN1CC(C(=O)N(C)Cc2ccon2)CC1=O` (stereo unspecified), the Percent Effect in [1] is -8.65%; in assay [2], 0%; in [3], -1.95%; in assay [4], -7.7%; in the assay with Trypanosoma cruzi it was -2.44%; in assay [5], -2.73%. Moreover, the Percent Effect in [6] is 7.47%; in the assay filed under Homo sapiens it was 13.7%; in assay [7], -1.07%; in assay [8] it was -1.24%; in assay [9] it was -3.83%.

In the case of `O=C([C@H]1CN(CCc2ccccc2)C[C@H]2OCC[C@@H]12)N1CCCO1`, the Percent Effect in assay [1] was -5.74%; in assay [2], 18.7%; in assay [3], -7.7%; in assay [4], -0.861%; with Trypanosoma cruzi it was 6.37%; in assay [5] it was -46.1%. The Percent Effect was 11.6% in [6]; 4.24% in the assay filed under Homo sapiens; 2.08% in assay [7]; 15% in assay [8]; -7.28% in assay [9].

In the case of `CCOc1nc2cccnc2n(CC(=O)NCCOC)c1=O`, the Percent Effect in [1] was -0.937%; in assay [2], 23.4%; in assay [3], 3.02%; in assay [4], -0.135%; with Trypanosoma cruzi it was 3.85%; in assay [5], -1.94%. For the same molecule, the Percent Effect was 10.4% in assay [6]; 3.76% in the assay filed under Homo sapiens; 3.17% in [7]; 11.5% in assay [8]; -9.72% in assay [9].

As to `CC(NC(=O)NCc1cc[nH]n1)c1ccc2c(c1)CCC(=O)N2` (stereo unspecified), the Percent Effect in [1] was -3.48%; in assay [2], 13%; in assay [3], -2.39%; in [4], 10.7%; with Trypanosoma cruzi it was 5.43%; in [5], 0.712%. The Percent Effect in [6] is 4.9%; in the assay listed under Homo sapiens, 4.17%; in assay [7], 4.85%; in assay [8], 21.9%; in [9] it was -9.64%.

Turning to `CCc1noc(C)c1C(=O)N1CCCC1c1c(C)nn(C)c1OC` (stereo unspecified), the Percent Effect in assay [1] was -2.91%; in assay [2], -2.53%; in assay [3], 2.09%; in [4], 2.98%; with Trypanosoma cruzi it was 2.36%; in assay [5], -3.42%. The Percent Effect is -3.03% in assay [6]; -17.3% in the assay listed under Homo sapiens; 1.48% in [7]; 1.27% in [8]; 0.826% in [9].

`O=C(CC1CCCO1)NCc1ccccc1Cn1cncn1` (stereo unspecified): the Percent Effect was -2.25% in assay [1]; 15.8% in assay [2]; -5.58% in assay [3]; -5.97% in assay [4]; -7.75% in the assay with Trypanosoma cruzi; 4.32% in assay [5]. In addition, the Percent Effect is 9.39% in assay [6]; 3.32% in the assay filed under Homo sapiens; 4.43% in assay [7]; 23.5% in [8]; -2.47% in [9].

Regarding `Cc1noc(C)c1C(=O)NCC(C)N(C)C` (stereo unspecified), the Percent Effect is 1.71% in assay [1]; 16.2% in assay [2]; -3.02% in [3]; -9.99% in assay [4]; -7.71% in the assay on Trypanosoma cruzi; -1.29% in assay [5]. Moreover, the Percent Effect in [6] was 21.5%; in the assay listed under Homo sapiens, 11.2%; in [7], 3.96%; in [8] it was 13.4%; in assay [9], -3.89%.

Consider `O=C(NCC1CC1)[C@H]1C[C@H]2OCC[C@H]2N(Cc2ccoc2)C1`, for which the Percent Effect was -0.0445% in [1]; 21.6% in assay [2]; 4.14% in assay [3]; -14% in [4]; 1.86% in the assay on Trypanosoma cruzi; 6.69% in assay [5]. Moreover, the Percent Effect is 6.09% in [6]; 32.6% in the assay filed under Homo sapiens; 3.24% in [7]; 15.4% in [8]; -0.46% in [9].

With `CN(c1ccc(C(C)(C)C)cc1)S(=O)(=O)c1cc(C(=O)O)cs1`, the Percent Effect in assay [1] is -2.58%; in [2], -2.7%; in assay [3], -8.07%; in assay [4] it was 8.29%; in the assay on Trypanosoma cruzi, -3.11%; in assay [5], 2.4%. For the same molecule, the Percent Effect is -1.08% in assay [6]; -8.15% in the assay listed under Homo sapiens; -1.48% in assay [7]; 1.24% in assay [8]; 1.18% in [9].

Take `Cn1ccnc1CN1CCN(CC(O)c2ccco2)CC1` (stereo unspecified): the Percent Effect in assay [1] was -7.57%; in assay [2] it was 18.2%; in [3] it was -3.75%; in assay [4], -8.89%; in the assay with Trypanosoma cruzi it was -1.86%; in assay [5], -0.632%. Further, the Percent Effect in [6] was 17.4%; in the assay filed under Homo sapiens it was 16.1%; in assay [7] it was 6.67%; in [8], 7.06%; in [9], -4.92%.
